Compounds with a hit are over-represented: about 1.9% of the library has one in this group of screens.
GLD-1 TGE inh = GLD-1-TGE RNA interaction inhibition (C. elegans). purified GLD-1 + fluorescein TGE RNA, fluorescence polarization. inhibition, % at 5.96 µM. Q17339. 0.44% of 320,000 active;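 active = percent inhibition above a per-plate cutoff, the plate mean of test compounds plus 3 SD, cut at about 30% in these data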;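 also: 0% = DMSO wells with GLD-1 and probe and 100% = wells lacking GLD-1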
Target sequence (Q17339 whole entry, looked up): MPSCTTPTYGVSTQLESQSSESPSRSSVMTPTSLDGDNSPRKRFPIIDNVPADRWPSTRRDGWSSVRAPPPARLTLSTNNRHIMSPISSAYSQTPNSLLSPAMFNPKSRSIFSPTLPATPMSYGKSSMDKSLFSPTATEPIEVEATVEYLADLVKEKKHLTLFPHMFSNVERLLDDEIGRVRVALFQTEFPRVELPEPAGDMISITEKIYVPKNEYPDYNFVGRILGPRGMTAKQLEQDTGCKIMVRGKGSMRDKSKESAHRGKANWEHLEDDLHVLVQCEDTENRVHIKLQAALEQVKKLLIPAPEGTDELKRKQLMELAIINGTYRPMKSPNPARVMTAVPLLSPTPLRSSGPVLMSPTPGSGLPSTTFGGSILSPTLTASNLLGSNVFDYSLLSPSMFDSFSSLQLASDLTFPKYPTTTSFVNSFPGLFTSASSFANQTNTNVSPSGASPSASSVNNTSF
Yeast superoxide = caloric restriction mimetics inhibiting age-related superoxide in yeast; S. cerevisiae aged cells, superoxide DHE fluorescence; stronger effect = lower value; superoxide response (% of plate mean), % at 10 µM; 0.18% of 330,000 active;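 active = superoxide response under a set limit, about three screen SD below normal, cut at about 65% in these data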;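 also: yeast aged for seven days with compound at 30 °C before DHE staining; 100% = average MFI of all compound-treated wells on the plate with controls excluded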
MEX-5 binding = C. elegans MEX-5 TCR-2 RNA binding activity; 0.38% of 300,000 active; Q9XUB2; MEX-5/FITC-TCR2 RNA binding, fluorescence polarization; stronger effect = lower value; activity score (negative = inhibition of binding), % at 10 µM;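 active = inhibition past about -25% in most replicates, and total fluorescence under double the plate's negative control median, limit read from the data; inconclusive = replicates evenly split on the limit, or fluorescence at least double controls; inactive = too little inhibition in most replicates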;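 also: 0% = DMSO and -100% = 5 µM competing unlabeled TCR2 RNA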
Bcl-xL primary = Bcl-xL (human) inhibition. GST-Bcl-xL / FITC-Bim BH3 peptide fluorescence polarization. inhibition, % at 10.9 µM. 0.7% of 320,000 active. AID 2129;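 active = inhibition above the mean of all tested compounds plus 3 SD, cutoff set per campaign, cut at about 30% in these data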;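 also: 0% = DMSO wells and 100% = unlabeled Bim-BH3 peptide competitor; inhibitors lower millipolarization by displacing the labeled peptide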
Target sequence (Q07817 whole entry, looked up): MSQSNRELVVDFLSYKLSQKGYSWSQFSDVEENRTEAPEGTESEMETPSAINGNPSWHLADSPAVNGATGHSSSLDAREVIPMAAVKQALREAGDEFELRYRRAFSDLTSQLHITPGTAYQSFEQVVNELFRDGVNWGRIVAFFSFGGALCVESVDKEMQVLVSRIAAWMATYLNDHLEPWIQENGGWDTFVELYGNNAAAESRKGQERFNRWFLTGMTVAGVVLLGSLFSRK
LANA-H2A inh = blocks KSHV LANA binding to histone H2A/H2B; cell-free LANA-H2A/H2B peptide, fluorescence polarization; 0.6% of 320,000 active; AID 2629; inhibition, % (no concentration beside the values); Q9QR71; in the data active = inhibition mostly above about 10%, no sharp cut-off; inactive = mostly below about 6.7%
MCL1-BIM inh = inhibitors of human MCL1 binding to BIM-BH3 peptide. inhibition, % at 10.9 µM. GST-MCL1 / FITC-Bim-BH3 fluorescence polarization. Q07820. 0.68% of 320,000 active;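 active = inhibition above the mean inhibition of all tested compounds plus 3 SD, set per campaign, cut at about 40% in these data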;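 also: 0% = DMSO wells and 100% = unlabeled Bim-BH3 peptide control; higher means more loss of mP so more displacement of Bim peptide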
The depositor's hits bear a star; ? = inconclusive; / = not tested or not shown; + = active, no number; ! = not confirmed by another sample.

SMILES	GLD-1 TGE inh	Yeast superoxide	MEX-5 binding	Bcl-xL primary	LANA-H2A inh	MCL1-BIM inh
COCCNC(=S)N1CCN(c2nc(-c3ccc(F)cc3)cs2)CC1	-9.5	112.2	0.4	0.1	18.4*	1.4
COc1cc(OC)cc(C(=O)Nc2cccc(C(C)=O)c2)c1	1.9	85.2	-1.6	2.9	2.2	-1.2
COc1ccccc1-c1ccc(=O)n(CC(=O)NCc2ccco2)n1	6.8	104.0	-0.6	-6.2	36.9*	-0.9
CCCCNC1=CC(=O)C(=O)c2ccccc21	1.5	157.4	-0.2	4.8	6.3	-1.2
CCCCCCCCNc1ccccc1S(=O)(=O)NCc1ccccc1	/	102.0	/	/	/	/
CCC1CCCCN1C(=O)COc1ccc2c3c(c(=O)oc2c1)CCC3 (stereo unspecified)	1.1	117.0	/	-4.6	31.5*	1.3
COc1ccc(NC(=O)C2OC3OC(C)(C)OC3C3OC(C)(C)OC23)cc1 (stereo unspecified)	8.4	90.1	0.3	6.9	27.5*	8.6
C=CCC[C@H](Cc1ccc(F)cc1)C(=O)OC[C@H](Cc1c[nH]c2ccccc12)NC(=O)[C@H](CC=C)CC(=O)N(CCO)Cc1ccccc1	6.5	90.9	/	/	-0.8	/
NC(=O)NC(=O)CC1S/C(=N/N=C/c2ccccc2)NC1=O (stereo unspecified)	-7.2	120.6	-0.3	-1.4	1.8	-2.2
O=C1C(Cl)=C(NCCCO)C(=O)c2ccccc21	8.0	179.0	-0.9	10.4	-0.4	9.3
COC(=O)c1ccc(COC(=O)c2cc3ccccc3oc2=O)cc1	5.5	88.9	-2.7	4.1	1.7	7.8
CC(C)Oc1ccc(C(=O)Nc2ccc(NC(=O)c3ccco3)c(Cl)c2)cc1	-0.1	122.8	3.1	-1.8	-1.7	0.7
CC(C)(C)C1(C)OC(=O)C(=Cc2ccc(OCC(=O)Nc3ccccc3)cc2)C(=O)O1 (stereo unspecified)	-7.7	102.3	2.2	0.5	24.5*	-7.7
CC1(C)CNC(=O)c2sc(NC(=O)c3ccccc3)nc2C1	-1.6	103.2	0.8	3.0	18.2*	3.4
O=C(NCc1cccc(C(F)(F)F)c1)c1cccc2c1C(=O)c1ccc(N3CCC(Cc4ccccc4)CC3)cc1S2(=O)=O	128.0*	87.7	/	/	-1.8	/
Cc1ccc(SCc2cc(=O)n3ccsc3n2)c(C)c1	6.5	103.4	1.4	3.2	-1.2	8.8
Cc1ccc(S(=O)(=O)N[C@H](C(=O)N2CCC(C(=O)N3CCC[C@H]3C(=O)O)CC2)C(C)C)cc1	/	/	-1.1	/	/	/
O=C(O)CCC1c2cc3c4cc2OC2Oc5cc6c(cc51)C(CCC(=O)O)c1cc5c7cc1OC(O6)c1cc6cc(c1)Oc1cc(cc(C(=O)O)c1)Oc1cc8cc(c1)C(Oc1cc(c(cc1C5CCC(=O)O)C3CCC(=O)O)OC(O4)c1cc(cc(c1)Oc1cc(cc(C(=O)O)c1)O8)Oc1cc(cc(C(=O)O)c1)Oc1cc(cc2c1)Oc1cc(cc(C(=O)O)c1)O6)O7 (stereo unspecified)	96.6*	106.1	-99.7*	12.0	-2.7	42.2*
CCCCN1C(=O)C2(OCCCO2)c2cccc(C)c21	-1.3	99.2	2.7	5.7	18.3*	4.0
COCCOCCn1c(CCCO)nc2ccccc21	1.8	97.6	-4.4	4.5	-0.8	-9.0
COc1ccc(C(=O)OCCCc2cc3ccccc3c(=O)o2)cc1	1.8	99.9	/	0.0	0.3	2.6
COC(=O)CCC(=O)OC1(C)C(=O)C2=CN(CCCOC(C)C)C(c3ccc(OC)cc3)=CC2=C(Br)C1=O (stereo unspecified)	26.5	94.8	?	41.6*	6.9	44.5*
CCOC(=O)NC1(C(F)(F)F)N=C(c2ccccc2)NC1=O (stereo unspecified)	2.6	105.7	2.6	3.8	14.5*	0.2
FC(F)(F)c1cccnc1-n1cncn1	-1.8	103.8	0.3	-0.5	12.7*	3.7
CNC(=O)/C(C#N)=C/c1ccc(-c2ccc(Cl)cc2)o1	3.3	103.2	-34.0*	5.7	1.6	-1.5
SMILES	GLD-1 TGE inh	Yeast superoxide	MEX-5 binding	Bcl-xL primary	LANA-H2A inh	MCL1-BIM inh
CCOc1ccc(S(=O)(=O)N2CCOCC2)cc1NC(=O)CN1C(=O)NC2(CCCCC2)C1=O	4.1	100.3	/	-3.0	23.9*	-1.7
CCCC(=O)Nc1ccccc1NC(C)=O	1.7	85.5	-0.4	2.6	18.1*	5.2
O=S(Cc1ccc(Cl)cc1)CC(O)COCc1ccc(Cl)cc1 (stereo unspecified)	7.9	96.8	0.6	5.4	19.1*	-1.1
Nc1nnc(-c2ccco2)s1	1.4	94.0	-1.8	4.5	10.2	7.4
CC(OC(=O)c1ccc([N+](=O)[O-])s1)C(=O)NC1CCCCC1C (stereo unspecified)	-2.6	149.8	/	-7.0	-6.9	-6.3
COCCCN(C(=O)CCOc1ccccc1C)c1c(N)n(Cc2ccccc2)c(=O)[nH]c1=O	3.6	96.3	0.8	-10.4	-4.3	-5.0
CCc1ccc(C(C)NC(=O)c2ccncc2)cc1 (stereo unspecified)	-2.3	93.0	-0.9	-0.2	23.3*	10.0
CCC1CCCCN1C(=O)COC(=O)COc1ccc(Br)cc1 (stereo unspecified)	-2.3	104.4	/	/	-5.8	/
O=C(COc1ccccc1[N+](=O)[O-])OCC(=O)c1ccc(Br)s1	-7.3	96.5	/	/	1.5	/
COC(=O)c1ccc(/C=N/NC(=O)C2CC(=O)N(c3ccc(F)cc3)C2)cc1 (stereo unspecified)	2.0	95.2	1.7	2.9	12.7*	-4.1
COc1ccc(NC(=O)Nc2ccc(OCc3ccccc3)cc2)cn1	/	98.2	-37.2*	/	-0.3	/
CC(C)Cn1c(N)c(C(=O)COC(=O)Cc2cccc(C(F)(F)F)c2)c(=O)n(C)c1=O	8.7	79.8	-2.9	0.7	3.5	1.5
CC(C)(C=O)C1=CC(=O)c2ccccc2C1=O	14.0	114.0	/	8.1	+	36.0
COc1ccc(Cl)cc1NC(=O)NC1CCCCC1	14.0	106.5	0.4	-2.0	20.6*	-3.9
O=C(COC(=O)c1cnc(Cl)c(Cl)c1)NC1CC1	-0.2	102.5	/	/	5.7	/
Cc1ccc(-c2nc(-c3ccncc3)no2)cc1Cl	-2.9	103.8	0.2	0.8	-3.5	2.6
CN(C)c1cccc2c1c(NS(=O)(=O)c1cn(C)cn1)nn2C	5.8	108.7	-29.9*	15.6	-4.0	9.1
Nc1ccc(O)c(C(=O)O)c1	17.9	101.8	-15.3	35.2*	1.6	75.9*
COc1cc(C(=O)NCCCn2ccnc2)cc(OC)c1OC	1.5	109.3	1.3	3.5	11.4*	4.6
Cc1nn(CC(=O)N2CCCC2)c(=O)c2cc3cc(F)ccc3n12	3.3	108.9	3.0	9.3	0.9	6.4
